Source: PubChem
NPC1 promoter act: NPC1 promoter activation; Huh7 NPC1 promoter luciferase reporter, 24 h; Potency, µM (titrated, usually from 9.22 µM), usual class: activators; actives 2.4% (n = 320,000); AID 485313; note: nearly all actives have a fitted effect of over 60% in size
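In 1536-well qHTS, Huh7 cells harboring an NPC1 promoter–luciferase construct received compound for 24 h; activation was quantified by luminescence following luciferase reagent addition.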
FLuc counter: firefly luciferase modulation, counter-screen for miR-21 project. purified FLuc, Km substrates, luminescence inhibition. Potency, µM (highest dose often 57.5 µM), usual class: inhibitors. actives 6.9% (n = 360,000); note: nearly all actives have a fitted effect of over 55% in size
Target sequence (P08659 whole entry, looked up): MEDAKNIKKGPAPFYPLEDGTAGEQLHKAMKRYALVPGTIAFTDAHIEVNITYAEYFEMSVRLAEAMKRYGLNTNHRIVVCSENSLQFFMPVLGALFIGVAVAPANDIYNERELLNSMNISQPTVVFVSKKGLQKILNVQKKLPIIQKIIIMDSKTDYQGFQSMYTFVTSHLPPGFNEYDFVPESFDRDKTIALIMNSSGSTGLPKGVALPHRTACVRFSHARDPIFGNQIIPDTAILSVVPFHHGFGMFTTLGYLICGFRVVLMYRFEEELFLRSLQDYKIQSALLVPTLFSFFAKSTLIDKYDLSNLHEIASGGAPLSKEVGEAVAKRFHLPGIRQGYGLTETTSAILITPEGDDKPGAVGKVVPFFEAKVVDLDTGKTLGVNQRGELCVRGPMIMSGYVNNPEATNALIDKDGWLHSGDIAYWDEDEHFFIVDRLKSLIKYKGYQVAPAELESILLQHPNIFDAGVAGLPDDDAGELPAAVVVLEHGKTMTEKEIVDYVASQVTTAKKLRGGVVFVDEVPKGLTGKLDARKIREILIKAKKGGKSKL
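Purified P. pyralis luciferase (10nM final) with 10uM D-luciferin and 10uM ATP (Km levels) in 50mM Tris acetate pH 7.5, 10mM Mg acetate, 0.01% Tween-20, 0.05% BSA; qHTS 6-point titration, ~60 µM downward; luminescence read.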
KinaseGlo FLuc: counter-screen: inhibitors of Kinase-Glo firefly luciferase | Kinase-Glo luciferase, ATP luminescence, 8 min | Potency, µM (series often up to 38.3 µM), usual class: inhibitors | actives 0.28% (n = 200,000); note: nearly all actives have a fitted effect of over 60% in size
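Inhibition of Kinase-Glo luciferase light generation was assessed at 10 uM ATP in pH 7.2 imidazole buffer, with luminescence measured after eight minutes at ambient temperature.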
SMN2 splice up: increases expression of the SMN2 splice variant. Potency, µM (series often up to 46.1 µM), hits mostly activators. actives 2.8% (n = 210,000). AID 1458. HEK293 SMN2-luciferase splicing reporter, luminescence, 30-36 h; note: nearly all actives have a fitted effect of over 55% in size
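HEK293 cells carry an SMN2 […]–luciferase reporter in which exon 7 inclusion puts luciferase in frame. Cells were plated 10-12 h before compound addition, then incubated 30-36 h at 37C. ONE-Glo luminescence was read; sodium butyrate at 4.5 mM final served as control.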
ELG1 genotox: genotoxicity induction in ELG1-luciferase HEK293T cells; HEK293T ELG1-luciferase reporter, luminescence, 16 h; Potency, µM (doses to about 46 µM), hits mostly activators; actives 1.3% (n = 330,000); note: nearly all actives have a fitted effect of over 60% in size
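HEK293T cells expressing luciferase-tagged ELG1 were treated with compound or DMSO for 16 hr at 37°C. Luciferase activity was then read after 30 min with ONE-Glo at room temperature; rising signal flags genetic stress.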
Rab9 promoter act: activates the Rab9 promoter | AID 485297 | actives 2.8% (n = 320,000) | Potency, µM (highest dose often 9.22 µM), actives largely listed as activators | Huh7 Rab9 promoter-luciferase reporter, luminescence, 24 h; note: nearly all actives have a fitted effect of over 60% in size
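Luciferase signal after 10 min detection reagent at ambient indicates Rab9 promoter upregulation; stably transfected Huh7 cells were treated 24 h with compound in DMSO at 37 °C, 5% CO2.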
Of the large screens only hits and unclear results are named; the others gave an inactive call; ! = a repeat was not active. An excerpt weighted towards active compounds, which were near 7.3% of everything screened. Calls come from the whole dose curve; as a rule, active = well fitted curve in the direction sought with a large enough effect; inconclusive = small, poorly fitted or top-dose-only effect, or another doubt; inactive = no such curve, though single readings can be large; an effect the other way counts as inactive or inconclusive.

O=C(NNC(=S)Nc1ccccc1)c1cccs1	NPC1 promoter act inconclusive, FLuc counter inconclusive, SMN2 splice up 10µM, ELG1 genotox inconclusive, Rab9 promoter act 1.58µM
Cc1ccc(C2C=NN(c3ccccc3)C2=O)cc1 (stereo not drawn)	FLuc counter 12µM, ELG1 genotox inconclusive, Rab9 promoter act inconclusive (no result: SMN2 splice up)
O=C(c1ccc(F)cc1F)N1CCN(c2ncccn2)CC1	none
CC1=[N+](C)N(c2ccccc2)C(=O)C1N=C/C=C/c1ccccc1 (stereo not drawn)	FLuc counter 15.1µM (no result: KinaseGlo FLuc, SMN2 splice up)
CS(=O)(=O)Nc1cccc(-c2cnc3ccccc3n2)c1	NPC1 promoter act 3.16µM, FLuc counter 19µM, ELG1 genotox inconclusive, Rab9 promoter act 4.47µM (no result: KinaseGlo FLuc, SMN2 splice up)
Cc1c(C(=O)NCc2ccc3c(c2)OCO3)oc2ccc(Br)cc12	none
CCOc1ccc(-c2cc(CCCC(=O)NCCc3ccc(OCC)c(OCC)c3)no2)cc1	FLuc counter 9.5µM (no result: NPC1 promoter act, KinaseGlo FLuc, ELG1 genotox, Rab9 promoter act)
COc1cccc(C2C(C(N)=O)=C(C)Nc3nc(-c4ccccc4Cl)nn32)c1 (stereo not drawn)	SMN2 splice up inconclusive, ELG1 genotox 18µM
CCNC(=O)CCSc1nc(C)cc(C)n1	none
O=C(OCc1ccc([N+](=O)[O-])cc1)c1cc(S(=O)(=O)N2CCCCC2)ccc1N1CCOCC1	none (no result: KinaseGlo FLuc, SMN2 splice up)
Cc1ccc(/C=N/NS(=O)(=O)c2ccccc2)o1	none
Cc1ccc(-c2csc3nc4c5ccccc5c(NCCCN(C)C)nn4c(=O)c23)cc1	none
CCOc1ccc(-c2nnc(-c3cccs3)o2)cc1	NPC1 promoter act 0.71µM, FLuc counter 0.67µM, SMN2 splice up 2µM, ELG1 genotox inconclusive, Rab9 promoter act 0.63µM
CC1CCN(C(=O)COC(=O)c2cccc(NS(=O)(=O)c3ccccc3)c2)CC1	FLuc counter 17µM (no result: KinaseGlo FLuc, SMN2 splice up)
O=C(CSc1nccn1-c1ncc(C(F)(F)F)cc1Cl)c1ccc(Cl)cc1	NPC1 promoter act 4µM, FLuc counter inconclusive, Rab9 promoter act 3.5µM
COc1cc(NC(=O)C2CCCN2S(=O)(=O)c2ccc3c(c2)CCC(=O)N3)cc(OC)c1 (stereo not drawn)	none
Cc1ccc(C2=Nc3cccnc3C(c3ccccc3)=NN2)cc1	NPC1 promoter act 3.5µM, FLuc counter 11µM, SMN2 splice up 13µM, ELG1 genotox inconclusive, Rab9 promoter act 3.2µM
COc1ccc(-n2c(SCC(=O)C(C)(C)C)nc3ccsc3c2=O)cc1	none
C#CCN(C)CCCOc1ccc(Cl)cc1Cl	NPC1 promoter act inconclusive, FLuc counter 13.5µM, Rab9 promoter act inconclusive
O=C(O)c1cccc(NC(=O)c2cn(-c3ccccc3)nc2-c2cccc(Br)c2)c1	FLuc counter inconclusive (no result: KinaseGlo FLuc, SMN2 splice up)
Cc1nnc(SCC(=O)Nc2nc(-c3ccc(F)cc3)cs2)[nH]c1=O	FLuc counter 16.9µM
O=C(CSc1nnc(SCc2ccccc2)s1)N/N=C/c1c(Cl)cccc1Cl	FLuc counter inconclusive
CCCCNC(=O)C1CCN(S(=O)(=O)CCC)CC1	none (no result: NPC1 promoter act, KinaseGlo FLuc, SMN2 splice up, ELG1 genotox, Rab9 promoter act)
Cc1c(Cl)cccc1NC(=O)Nc1c(C)n(C)n(-c2ccccc2)c1=O	none (no result: KinaseGlo FLuc, SMN2 splice up)
Cc1ccc(C)c(OCC(=O)N/N=C/c2c(C)nn(-c3ccccc3)c2Cl)c1	none
COCCCNC(=S)N(CCO)Cc1cc2cc3c(cc2[nH]c1=O)OCCO3	none (no result: KinaseGlo FLuc, SMN2 splice up)
Nc1cccc(/C=C/c2ccncc2)c1	NPC1 promoter act inconclusive, FLuc counter 17µM (no result: KinaseGlo FLuc, SMN2 splice up)
O=c1oc(-c2ccccc2)nc2sc3c(c12)CCC3	FLuc counter 2.39µM, KinaseGlo FLuc inconclusive, SMN2 splice up inconclusive
CCc1nnc(NC(=O)CSc2nnnn2C)s1	none
Cc1nc(-n2cc(F)c(=O)[nH]c2=O)c2nc(C)oc2n1	none
O=C1c2ccccc2C(=O)c2c1ncn2-c1ccccc1	none
Cc1ccc(-c2csc(NC(=O)CSc3nc(C)cs3)n2)cc1	NPC1 promoter act inconclusive, FLuc counter inconclusive, SMN2 splice up 14.1µM
COc1ccc(CNC(=O)c2cc(Nc3ccc(OC)cc3OC)nc3ccccc23)cc1	FLuc counter 7.57µM (no result: NPC1 promoter act, KinaseGlo FLuc, ELG1 genotox, Rab9 promoter act)
CCOC(=O)C(C)n1cnc2c(oc3ccccc32)c1=O (stereo not drawn)	none
